According to PubChem BioAssay AID1347426 (Functional Genomics Laboratory (NCATS/FGL), 2020):
In all, about 31,000 sequences went through this assay and about 1,400 (4.5%) were called active.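 How the source made its calls: active means median seed-adjusted z-score above 1 or below -1; inactive means the rest.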 This excerpt belongs to a sample that is enriched for actives.

Assay: Novel Modifiers of Survival Motor Neuron (SMN) Protein: Gene Identification via Genome-wide siRNA Screen
Conditions: HEK293T SMN2-luciferase reporter, siRNA knockdown, 72 h; actives lie on both sides
Description: Spinal muscular atrophy (SMA) is the most common neuromuscular autosomal recessive disorder and one of the leading genetic causes of infant death. SMA results from mutations inducing loss of function or deletion in the survival of motor neuron-1 gene (SMN1), leading to deficiency of the survival motor neuron (SMN) protein. Although a second nearly identical gene, SMN2, is retained in humans, its expression primarily produces an aberrantly spliced isoform that is largely unstable and quickly degraded. We performed a genome-wide RNAi screen using a cell-based reporter assay to identify genes and pathways that modulate SMN protein stability. The screen identified over 200 genes that led to the greatest increase or decrease in luciferase expression.
Using HEK293T cells stably expressing a luciferase reporter that combines the promoter and splicing based cassettes in tandem with the major portion of the native SMN2 cDNA with luciferase, we performed a genome-wide RNAi screen to identify modulators of SMN protein levels. Luciferase is expressed when full-length SMN protein is generated with luminescence signal proportional to SMN protein levels. Our luciferase-based reporter assay was used to screen Ambion Silencer Select Human Druggable Genome siRNA library (10418 genes, 3 unique siRNAs per gene) using lipid-based reverse transfection.
Briefly, 1 pmol of each siRNA was spotted to a well of a 384-well plate (Corning, Corning, NY) and 20 microL of serum-free DMEM containing […] of Lipofectamine RNAiMax (Life Technologies, Carlsbad, CA) was then added to each well. Transfected cells were maintained at 37 degrees C in 5% CO2 for 72 hours, 20 microL of ONE-Glo Reagent (Promega) was added to wells for luciferase quantification. Raw luminescence reads were normalized to Ambion(R) Silencer(R) Negative Control #2 siRNA, then log10 transformed. A robust statistical measure of median absolute deviation (MAD) to standardize siRNA activities from each screen. Common Seed Analysis was used to help prioritize clean hits as opposed to those appearing to arise from seed based off-target effects. Candidate modulators were defined as the genes having a MAD score greater than 1.0 or less than -1.0.

Sequence	median seed-adjusted z-score
GCAAGAUCCCAAAUCAGCATT against ADAT1	0.404 (inactive)
GCACCAUUACUAUAGAGGATT against PTH2R	-0.492 (inactive)
CGGUGAACGGGUUGGAGAATT against PAX9	-1.16 (active)
GCUCAUCUGGAUAACCUGATT against ZNF513	-0.0616 (inactive)
CCAACAGGAGAGUACGUGATT against STRADA	0.415 (inactive)
CCUGUGCUGUUAUGAAGCUTT against APC2	0.00354 (inactive)
CGUUCGCACAUUCCUUAUATT against KIF6	-0.0396 (inactive)
AUAUCGCUGUGAUGCAAAATT against PLA2G12B	-0.162 (inactive)
GGCACGUUUUACGACAGAATT against CHEK2	0.585 (inactive)
GGAGAUAAGAGAUCAUAUUTT against OXNAD1	0.36 (inactive)
GCAAAGCUCUAAAGCCCAATT against TXNDC12	-0.154 (inactive)
GCAUCAUCGGUACCCAGUUTT against MPO	-0.223 (inactive)
GCAUGAGUGCUAUCAGAUATT against PIPOX	1.06 (active)
CAUGGUCCAUUAUUCGUGATT against ATP6V1A	-0.0106 (inactive)
CACUAACUGAUUUACAAGATT against UBE2J1	-1.2 (active)
CGAUAGCACCUUCCUGUUUTT against GALT	0.484 (inactive)
GCUCCGAAGUGGUGAUCAATT against CHRM1	1.1 (active)
GCAAAUUGAUGAACCGGUUTT against CEP135	-0.2 (inactive)
GGAUUAUUUCUGGUUCCUATT against ATP8A2	0 (inactive)
CCUUACGAAUCAUAAGAUATT against ZNF708	0.0562 (inactive)
GCCUUCUUCUUAUGCAAGATT against ACTL6B	0.0703 (inactive)
AGUGACAGAGUACAAGAUATT against EIF3G	-0.198 (inactive)
GUCUGUAGUUCACCCGUUATT against USP9Y	0.012 (inactive)

Sequence	median seed-adjusted z-score
ACAUCAACGUGGAACGAGATT against EIF4A1	-1.05 (active)
GAACCUCUCUGAAACUGCUTT against PBLD	-0.0809 (inactive)
GCGUGACAGUGAUCCUGUATT against SLC27A5	0.441 (inactive)
GGUCGAAGUGUACCCAGUATT against USP11	-0.0327 (inactive)
GCUACGAAAUGCUUGCUCATT against GALT	0.484 (inactive)
AGACGAUCCGGGUAAAGUUTT against LSM7	-0.45 (inactive)
GCAAGAUAGCUCAACCCAATT against ADAMTS12	-0.0721 (inactive)
GCCCGAUGCUUUCCACAUUTT against SLC5A9	0.15 (inactive)
AGGUCUGGACGACAACUAUTT against MST1	-1.47 (active)
GAACUGCACCAAAGAAACATT against AKTIP	-0.194 (inactive)
GAUCGCUACUUACAGGAUATT against CYP51A1	-0.242 (inactive)
GGAUUUUGCCUUAGCGGUATT against OSBPL8	0.231 (inactive)
GCAUGGAUGCUUCUAGACATT against AKAP9	-1.22 (active)
CGUCCUAAUCUCAAUCUUATT against CD200	-0.0135 (inactive)
ACACGUUGGAAGUAGCUGATT against OTUD4	0.167 (inactive)
GUGCUUUGGUGGUACUAUUTT against ELOVL2	-0.456 (inactive)
CAGACUGAAGGGUUCCGAATT against MLH3	0.228 (inactive)
CUCCUGCUGCAAAACAAUATT against SLC25A6	-0.928 (inactive)
CCCUAUGAGUGUCAACAAUTT against ZNF799	-1.02 (active)
GGAUCGCACUCAUGUGGAATT against A4GALT	-0.286 (inactive)
GCUUUGCUCUGUACCCUGATT against CTSK	0.0972 (inactive)
GAGCGCCUCUAGAAUGUAATT against HMX1	1.3 (active)
CUCUGAACAUCAACCCGGATT against DMRTB1	-0.393 (inactive)

Sequence	median seed-adjusted z-score
CCAUUUGACUUUAUGGAGATT against RRM2	-3.84 (active)
GUAUAAUCCUCAGAGCAAATT against CXXC1	-0.841 (inactive)
UCAAUACUGUGGGUUCUUATT against FBLN2	0.176 (inactive)
GCACCGUGGUGUCAACCAUTT against KCNK12	1.04 (active)
GCCUUGUAAAAAUCAACUUTT against ZNF528	-0.0746 (inactive)
AGUGGGUGCUGAACCAUGATT against FES	0.402 (inactive)
AGAAAUGUCUUGUAGUGAATT against SYT14L	0.2 (inactive)
CAGGCAUCAUAUUUUGAAATT against NUDT3	0.674 (inactive)
CGUGUACCCGUUUGACUUUTT against SGSH	0.383 (inactive)
GGACGACUUCUUUAAGUCATT against PGD	-1.55 (active)
CAUCCCAGAUCAAACUGUATT against TFAP2A	-0.384 (inactive)
GCCUACAAGCAGAUUCAAATT against PTRH2	0.0467 (inactive)
CCGGGAAAGUAGAAUUACATT against IGF2BP1	-0.993 (inactive)
GCAGAGCAAUGGGAGAGAATT against EPHB4	-0.143 (inactive)
CAUCUGAUCCGGGAAAUCATT against GALNT14	0 (inactive)
CCCUCGGGAUCACACUUAUTT against MFSD1	-0.0833 (inactive)
GACUAAUGAACUACUAAAATT against HMMR	0.389 (inactive)
GGAGAGCAAUACAUCAUCATT against GLRX2	-0.244 (inactive)
GCACAACUGUAGAGACAGATT against CIDEC	0.189 (inactive)
GGAUGAUAUGGGACCAUAATT against PTPRZ1	1.73 (active)
CAACAAGUGUAACGACGAUTT against SMPD3	-0.0115 (inactive)
GGAGCGCAAGAUCACCUUATT against SSTR1	0.285 (inactive)
GCAGCUUCAAGAUCAAUGATT against ANTXR1	-0.0849 (inactive)
